# Assay results published in the supplement of paper PMC6555819.
# Legend:
# Experiment in all cases: PBM binding z-score (relative to random genomic background probes); higher = stronger binding; sequences stand for … in GC…GCGATTGACAGCGTAGAATGAAGG
# [1] = tested on: FXR:RXRa (NR concentration 270 nM, RXRa partner concentration 90 nM)
# Procedure, shortened: (§1)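 Each nuclear receptor dimer, without ligand, was incubated for 1 h on custom Agilent 4×180K protein-binding microarrays. Binding was detected with antibodies against each partner (one per run), and scanned fluorescence was regression-normalized. The binding z-scores are referenced to random human genomic background probes.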
# [2] = tested on: LXRa:RXRa (NR concentration 270 nM, RXRa partner concentration 90 nM)
# Procedure, shortened: as §1
# [3] = tested on: LXRa homodimer (NR concentration 270 nM)
# Procedure, shortened: as §1
# [4] = tested on: LXRb:RXRa (NR concentration 270 nM, RXRa partner concentration 90 nM)
# Procedure, shortened: as §1
# [5] = tested on: LXRb homodimer (NR concentration 270 nM)
# Procedure, shortened: as §1
# [6] = tested on: PPARa:RXRa (NR concentration 270 nM, RXRa partner concentration 90 nM)
# Procedure, shortened: as §1
# [7] = tested on: PPARg:RXRa (NR concentration 180 nM, RXRa partner concentration 90 nM)
# Procedure, shortened: as §1
# [8] = tested on: PPARg:RXRa 270nM:90nM, anti-RXR (NR concentration 270 nM, RXRa partner concentration 90 nM)
# Procedure, shortened: as §1
# [9] = tested on: PPARg:RXRa 30nM:10nM, anti-RXR (NR concentration 30 nM, RXRa partner concentration 10 nM)
# Procedure, shortened: as §1
# [10] = tested on: PPARg:RXRa 90nM:30nM, anti-RXR (NR concentration 90 nM, RXRa partner concentration 30 nM)
# Procedure, shortened: as §1
# [11] = tested on: PPARg:RXRa DBDmut IVT, anti-RXR (DBD mutation: RXRa K156A/R161A, NR concentration 270 nM, RXRa partner concentration 90 nM)
# Procedure, shortened: as §1
# [12] = tested on: PPARg:RXRa IVT, anti-PPARg (NR concentration 270 nM, RXRa partner concentration 90 nM)
# Procedure, shortened: as §1
# [13] = tested on: PPARg DBDmut:RXRa IVT, anti-PPARg (DBD mutation: PPARg1 K132A/R137A, NR concentration 270 nM, RXRa partner concentration 90 nM)
# Procedure, shortened: as §1
# [14] = tested on: PPARg DBDmut IVT, anti-PPARg (DBD mutation: PPARg1 K132A/R137A, NR concentration 270 nM)
# Procedure, shortened: as §1
# [15] = tested on: PPARg homodimer (NR concentration 180 nM)
# Procedure, shortened: as §1
# [16] = tested on: PXR:RXRa (NR concentration 270 nM, RXRa partner concentration 90 nM)
# Procedure, shortened: as §1
# [17] = tested on: PXR homodimer (NR concentration 270 nM)
# Procedure, shortened: as §1
# [18] = tested on: RARa:RXR (NR concentration 270 nM, RXRa partner concentration 90 nM)
# Procedure, shortened: as §1
# [19] = tested on: RARa homodimer (NR concentration 270 nM)
# Procedure, shortened: as §1
# [20] = tested on: RARb:RXRa (NR concentration 270 nM, RXRa partner concentration 90 nM)
# Procedure, shortened: as §1
Sequence,PBM binding z-score [1],PBM binding z-score [2],PBM binding z-score [3],PBM binding z-score [4],PBM binding z-score [5],PBM binding z-score [6],PBM binding z-score [7],PBM binding z-score [8],PBM binding z-score [9],PBM binding z-score [10],PBM binding z-score [11],PBM binding z-score [12],PBM binding z-score [13],PBM binding z-score [14],PBM binding z-score [15],PBM binding z-score [16],PBM binding z-score [17],PBM binding z-score [18],PBM binding z-score [19],PBM binding z-score [20]
CCTAGCAGGCCAATCTCGGTCACTCAAGGCTTGA,0.604,2.68,0.339,-0.0855,-0.585,0.406,-0.312,-0.384,-1.26,-0.439,1.96,1.29,-0.633,-1.57,0.0271,-0.17,-0.412,0.0359,-0.713,1.34
TCTAATAGTTGAAGGGCAACCGACGAGTCCGTTT,0.931,0.943,0.0231,0.595,-0.0774,1.14,0.216,2.02,3.45,2.9,2.21,0.129,1.32,0.0205,0.705,0.839,0.503,0.712,-0.387,1.53
TCTGCTAGGTCTGTTGGTCAGCTAACGAGCTGCC,-0.418,-0.439,-1.21,-0.715,0.485,-0.204,-1.23,0.384,0.834,0.687,0.324,0.208,0.17,0.0841,-1.76,-0.467,-0.379,-0.461,-1.79,0.107
TCTATTAGTTGAAGGGCAACCAACGAGTCCGTTT,0.452,0.763,0.54,0.694,0.122,0.554,-0.00575,1.94,3.75,2.69,2.05,0.417,0.246,1.16,0.593,0.786,0.837,0.718,1.55,1.46
CCGTCTGGGGCATAAGGTTACCATAAGCCAGCCC,0.562,2.1,-0.402,0.847,-1.32,1.78,1.29,2.07,0.233,1.54,1.52,1.84,-1.52,-1.72,0.475,0.566,-0.335,1.39,-0.41,1.84
AGTCGAAGTTCACTAGGTAACGTAAGATTCAGCT,1.2,1.74,0.29,1.03,-0.107,2.81,3.18,3.43,0.891,2.44,1.76,3.45,0.653,0.81,0.849,1.88,1.18,0.939,0.371,2.91
GATACAGGGTCAGCTAGAGCCCAGAGTATGGAAA,4.49,2.36,-0.499,2.18,-0.471,4.59,3.94,3.29,0.917,2.03,0.771,2.13,-0.422,-0.697,1.06,1.83,-0.197,2.74,-0.316,3.81
GTAACGAGGGCAAAGTTGATAGCATCTGTCGACG,1.48,1.29,-0.238,1.17,0.169,4.2,7.58,7.24,6.77,7.65,4.16,4.69,0.947,0.296,0.574,1.36,0.402,1.77,0.268,2.36
TAGCCTAGGTCATTGAGCCAGTATAGTACGCATC,4.4,3.31,0.78,2.32,0.252,3.48,1.95,1.97,0.417,1.11,1.41,2.41,0.454,0.0795,0.0834,1.53,-0.111,2.18,-0.419,3.6
TAGCCTAGGTCATTCTGGGGCCAGTATAGAAAGC,4.29,3.66,0.795,2.94,1.34,3.37,1.98,2.19,0.292,1.44,1.71,2.77,0.208,0.242,0.886,2.29,-0.248,2.76,-0.372,3.67
CGAACTAGGTCATTTACAGGACAGTGAATAGTAA,4.33,3.3,1.29,2.69,0.887,4.56,6.79,6.09,3.53,5.66,8.11,8.23,5.73,3.57,2.35,1.74,0.63,2.39,0.283,3.39
CCTACTGGGCCAATGGTCATTGATTCCAATGCTC,-0.623,-0.68,-0.691,-0.531,-0.674,1.86,4.15,5.51,3.81,6.38,3.79,4.11,0.147,-0.523,-0.104,-0.581,-0.689,-0.388,-0.588,0.311
ACTAGCAGGCCAAGGGTCACCCAAGATTAGTCCG,3.24,2.98,0.036,2.76,-0.624,5.01,8.49,7.88,6.88,9.09,1.04,4.15,0.826,-0.393,2.65,3.94,-0.00443,5.22,1.35,3.62
